# High-throughput results as filed in PubChem BioAssay.
# VCAM1 TNFa pot = potentiators of TNFa-induced VCAM1 expression, primary screen, imaging, HUVEC, TNFa stimulus, immunofluorescence | HUVEC TNFa-stimulated VCAM-1 immunofluorescence, high-content imaging; scaled per plate to unstimulated/TNFa-only wells | activation, % at 2 µM | actives 0.19% (n = 93,000);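 active = activation above the screen mean plus 3 SD, with well images confirming the hit on visual review, cut at about 28% in these data, passing the limit was not always enough; inconclusive = activation above that limit but images do not confirm it; inactive = activation not above that limit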;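 also: signal is the number of cytoplasmic VCAM-1 stained grains per positive cell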
# VCAM1 pot conf = potentiators of TNFa-induced VCAM1 expression, confirmation, imaging, HUVEC, triplicate retest; shares compounds with VCAM1 TNFa pot; HUVEC TNFa-stimulated VCAM-1 immunofluorescence imaging; activation, % at 2 µM; 230 tested, under 10 active;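 active = activation above 30% in triplicate retests at 2 µM, then confirmed by visual review of the well images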;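 also: scaled per plate between unstimulated and TNFa-stimulated DMSO control wells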
# * hit, by the source's call; ? = inconclusive. The entries come from a sample that favours hits as a whole.
SMILES,VCAM1 TNFa pot,others
Cc1c(Cl)cccc1-n1ccnc1SCC(=O)O,-94.2,
NC(=O)C1CCN(C(=O)CSc2nc3ccccc3o2)CC1,2.8,
Cc1cccc(C2Nc3ccccc3C(=O)N2c2ccc(F)cc2)n1 (stereo unspecified),6.7,
CN=C1S/C(=C\c2ccc(N3CCOCC3)c(F)c2)C(=O)N1C,2.6,
CCOC(=O)C1=C(C)NC(C)=C(C(=O)OCC)C1C(=O)OC1CCOC1=O (stereo unspecified),-6.8,
O=CN(Cc1ccco1)C1(C(=O)NC2CCCCC2)CCCCC1,36.6*,VCAM1 pot conf=-3.9
O=C(COC(=O)c1ccncc1)NC(=O)C1CCCCC1,2.2,
COc1ccc(C(=O)c2ccc(N(C)C)cc2)c2ccccc12,-59.7,
COC(=O)c1c(NC(=O)CSc2nnc(-c3cccnc3)n2Cc2ccco2)sc(C)c1C,6.6,
COc1cccc(N/C=C(\C#N)c2ccc(OCCCF)cc2)c1,0.0,
O=C(Nc1ccc2nsnc2c1)c1ccc2c(c1)OCO2,-29.5,
COc1ccc(CN(C(=O)CNC(=O)c2ccco2)C(C(=O)NC2CCCC2)c2ccco2)cc1 (stereo unspecified),-7.6,
CC(OC1=CC(=O)CCC1)C(=O)c1ccccc1 (stereo unspecified),3.7,
CCCN1CCN(S(=O)(=O)c2ccc(OC)c(Br)c2)CC1,-0.4,
Cc1cccn2cc(CNC(=O)C3CCCCC3)nc12,59.5*,VCAM1 pot conf=-13.5
COc1cc(OC)cc(C(=O)N2CCN(C(=O)c3ccc(OC)c(OC)c3)CC2)c1,-1.6,
C=CCSc1nnc2c(n1)OC=Nc1ccccc1-2,14.0,
O=C(NCc1ccccc1)C1CCCN(C(=O)Nc2ccccc2)C1 (stereo unspecified),-2.8,
C1=C(CCNCC2CC2)CCCC1,0.4,
COc1ccc(CNC(=O)COC(=O)C2=COCCO2)cc1,-8.8,
c1ccc(SCc2nc3ccccc3[nH]2)nc1,12.8,
COc1ccccc1NC(=S)NC(=O)CC(C)C,-6.7,
NC(=O)C1(N2CCCCC2)CCN(S(=O)(=O)c2cc(Cl)ccc2Cl)CC1,5.9,
CCOC(=O)C(NC(=O)c1ccccc1)(Nc1nnc(C)s1)C(F)(F)F (stereo unspecified),17.3,
CSc1nc(C)cc(SCC(=O)Nc2ccccc2)n1,55.5*,VCAM1 pot conf=0.6
SMILES,VCAM1 TNFa pot,others
COc1ccc(CCNC(=O)C2CCN(S(=O)(=O)N3CCCCCC3)CC2)cc1OC,3.4,
O=C(Cn1cc(C(=O)c2ccco2)c2ccccc21)NCc1ccco1,-9.5,
COC(=O)c1nc2nc(C)cc(=O)n2[nH]1,-7.4,
CCCc1[nH]nc2c1C(c1ccc(OC)c(CSC3=NCCS3)c1)C(C#N)=C(N)O2 (stereo unspecified),-4.7,
COc1ccc(C2=CC(=O)OC3(CCCCC3)O2)cc1,9.0,
COc1cc(-c2nnc(CSc3nnc4nc(C)cc(C)n34)o2)cc(OC)c1OC,-1.4,
COc1ccc2cc(CN(Cc3cccs3)Cc3nnnn3Cc3ccccc3)c(=O)[nH]c2c1,-1.1,
